Assay results: PubChem BioAssay
Active and inactive are the calls of the source.

Assays:
[1] = small molecules captured by biotinylated probe aFSTL3 – biochemical, small-molecule microarray, fluorescence 635/667, stem cell growth factor project, primary screen (AID 1064); conditions: higher = more signal;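 note: measures binding of the biotinylated anti-FSTL3 antibody to printed compounds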
[2] = binders from COS7 lysate, DM2A8 probe, primary screen, torsin A project, cell lysate, small-molecule microarray, fluorescence 635/667 (AID 1065); conditions: higher = more signal, COS7 lysate expressing mutant human TOR1A
[3] = small molecules captured by biotinylated probe aFGF2 – biochemical, small-molecule microarray, fluorescence 635/667, stem cell growth factor project, primary screen (AID 1067); conditions: higher = more signal;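 note: measures binding of biotinylated aFGF2 protein to printed compounds on slides; z-score merges feature fluorescence and signal-to-noise across triplicate slides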
[4] = small molecules captured by biotinylated probe aFGF10 – biochemical, small-molecule microarray, fluorescence 635/667, stem cell growth factor project, primary screen (AID 1071); conditions: higher = more signal;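 note: score merges 667 nm spot intensity and signal to noise from triplicate slides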
[5] = molecular target: Neurogenic locus notch homolog protein 2 (Homo sapiens) (UniProt Q04721); test: small molecules binding Notch2 protein – biochemical, small-molecule microarray, 635 nm fluorescence, stem cell growth factors, primary screen (AID 1073); conditions: higher = more signal
Sequence of Neurogenic locus notch homolog protein 2 (Homo sapiens) (Q04721 whole entry, looked up, canonical isoform): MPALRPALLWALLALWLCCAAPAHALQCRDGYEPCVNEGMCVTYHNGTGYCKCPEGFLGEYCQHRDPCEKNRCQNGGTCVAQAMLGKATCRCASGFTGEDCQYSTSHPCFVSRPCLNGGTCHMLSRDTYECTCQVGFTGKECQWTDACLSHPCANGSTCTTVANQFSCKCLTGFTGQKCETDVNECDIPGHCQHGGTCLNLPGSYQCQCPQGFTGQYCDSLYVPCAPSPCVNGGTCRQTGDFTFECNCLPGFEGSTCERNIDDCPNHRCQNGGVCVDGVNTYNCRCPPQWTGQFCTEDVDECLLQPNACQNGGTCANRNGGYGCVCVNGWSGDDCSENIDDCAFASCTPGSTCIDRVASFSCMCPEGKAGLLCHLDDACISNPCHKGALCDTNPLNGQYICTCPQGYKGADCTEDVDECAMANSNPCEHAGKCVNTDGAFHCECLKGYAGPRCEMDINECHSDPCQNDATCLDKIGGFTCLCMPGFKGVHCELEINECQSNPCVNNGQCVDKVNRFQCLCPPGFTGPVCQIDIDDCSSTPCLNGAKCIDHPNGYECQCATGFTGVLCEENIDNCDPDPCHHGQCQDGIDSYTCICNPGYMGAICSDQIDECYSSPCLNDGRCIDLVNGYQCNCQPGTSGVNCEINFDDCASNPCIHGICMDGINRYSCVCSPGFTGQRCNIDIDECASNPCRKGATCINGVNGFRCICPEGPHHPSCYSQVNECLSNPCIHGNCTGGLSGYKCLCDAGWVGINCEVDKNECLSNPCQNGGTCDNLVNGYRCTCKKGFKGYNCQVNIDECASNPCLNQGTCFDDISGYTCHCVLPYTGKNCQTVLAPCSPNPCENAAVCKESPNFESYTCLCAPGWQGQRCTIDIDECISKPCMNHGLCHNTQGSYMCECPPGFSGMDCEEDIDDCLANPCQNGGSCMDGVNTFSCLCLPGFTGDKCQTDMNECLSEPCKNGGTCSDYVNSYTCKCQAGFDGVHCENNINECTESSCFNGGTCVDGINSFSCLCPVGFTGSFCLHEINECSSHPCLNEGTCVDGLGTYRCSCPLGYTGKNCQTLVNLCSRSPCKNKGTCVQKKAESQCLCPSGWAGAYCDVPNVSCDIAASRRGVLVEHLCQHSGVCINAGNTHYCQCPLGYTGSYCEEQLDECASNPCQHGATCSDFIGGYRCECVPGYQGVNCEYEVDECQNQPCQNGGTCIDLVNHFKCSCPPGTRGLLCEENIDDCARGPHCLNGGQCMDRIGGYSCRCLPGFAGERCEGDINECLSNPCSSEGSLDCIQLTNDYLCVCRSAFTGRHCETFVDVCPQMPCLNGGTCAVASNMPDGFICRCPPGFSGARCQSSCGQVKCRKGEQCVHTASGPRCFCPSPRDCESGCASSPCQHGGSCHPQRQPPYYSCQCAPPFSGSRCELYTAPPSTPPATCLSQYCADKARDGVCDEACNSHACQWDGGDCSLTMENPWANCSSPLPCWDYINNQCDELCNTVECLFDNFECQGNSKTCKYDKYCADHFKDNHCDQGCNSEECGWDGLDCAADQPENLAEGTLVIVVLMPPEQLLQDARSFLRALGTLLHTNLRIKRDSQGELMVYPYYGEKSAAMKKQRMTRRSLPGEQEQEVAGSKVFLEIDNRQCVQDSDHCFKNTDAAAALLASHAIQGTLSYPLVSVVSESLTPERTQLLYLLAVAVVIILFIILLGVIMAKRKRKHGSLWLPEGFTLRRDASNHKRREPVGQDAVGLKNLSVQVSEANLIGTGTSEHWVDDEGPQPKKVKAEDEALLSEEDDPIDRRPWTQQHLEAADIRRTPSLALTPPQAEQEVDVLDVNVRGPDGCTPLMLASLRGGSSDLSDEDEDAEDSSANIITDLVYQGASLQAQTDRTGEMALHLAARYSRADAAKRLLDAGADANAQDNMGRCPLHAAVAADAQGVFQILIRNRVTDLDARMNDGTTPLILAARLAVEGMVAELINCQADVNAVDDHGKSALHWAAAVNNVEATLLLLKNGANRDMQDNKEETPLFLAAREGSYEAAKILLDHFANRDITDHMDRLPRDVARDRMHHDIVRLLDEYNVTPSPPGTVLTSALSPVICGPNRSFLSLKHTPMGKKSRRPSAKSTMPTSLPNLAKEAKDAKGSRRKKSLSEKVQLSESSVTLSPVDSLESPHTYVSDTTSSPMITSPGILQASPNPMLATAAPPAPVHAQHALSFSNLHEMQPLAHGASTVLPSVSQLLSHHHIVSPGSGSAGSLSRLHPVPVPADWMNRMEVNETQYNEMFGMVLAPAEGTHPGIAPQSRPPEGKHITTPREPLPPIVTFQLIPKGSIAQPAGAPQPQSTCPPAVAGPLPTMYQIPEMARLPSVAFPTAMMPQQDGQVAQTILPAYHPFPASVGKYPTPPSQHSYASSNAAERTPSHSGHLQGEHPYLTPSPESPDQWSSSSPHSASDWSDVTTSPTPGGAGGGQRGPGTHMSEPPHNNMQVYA

[6] = molecular target: Pro-neuregulin-1, membrane-bound isoform (Homo sapiens) (UniProt Q02297); test: small molecules binding neuregulin-1 protein – biochemical, small-molecule microarray, fluorescence 635/667, psychiatric disease protein project, primary screen (AID 1075); conditions: NRG1 binding, 635 nm fluorescence, higher = more signal;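 note: score combines 667 nm spot fluorescence with signal to noise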
Sequence of Pro-neuregulin-1, membrane-bound isoform (Homo sapiens) (Q02297 whole entry, looked up, the tested form may be a part, canonical isoform): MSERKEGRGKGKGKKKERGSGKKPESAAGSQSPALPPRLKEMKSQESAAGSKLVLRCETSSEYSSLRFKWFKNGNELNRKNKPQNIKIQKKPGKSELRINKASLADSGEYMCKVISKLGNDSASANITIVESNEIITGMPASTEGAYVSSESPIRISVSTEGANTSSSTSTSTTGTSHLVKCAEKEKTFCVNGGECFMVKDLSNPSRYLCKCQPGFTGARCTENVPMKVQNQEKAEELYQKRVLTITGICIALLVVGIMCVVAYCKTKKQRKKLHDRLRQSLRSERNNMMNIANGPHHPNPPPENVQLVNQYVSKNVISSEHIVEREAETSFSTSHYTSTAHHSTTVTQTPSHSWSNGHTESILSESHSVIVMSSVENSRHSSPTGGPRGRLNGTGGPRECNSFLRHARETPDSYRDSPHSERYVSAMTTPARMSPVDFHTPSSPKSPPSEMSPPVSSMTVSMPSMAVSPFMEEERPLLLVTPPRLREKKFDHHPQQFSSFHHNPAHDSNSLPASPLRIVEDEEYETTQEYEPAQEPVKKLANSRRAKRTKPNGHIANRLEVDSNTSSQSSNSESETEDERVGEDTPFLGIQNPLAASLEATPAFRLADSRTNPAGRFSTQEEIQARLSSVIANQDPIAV

[7] = system: Neuregulin-1 EGF-like domain; test: small molecules binding NRG1 EGF domain – biochemical, small-molecule microarray, 635 nm fluorescence, primary screen (AID 1081); conditions: higher = more signal;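 note: binding of the protein to compounds printed on small-molecule microarray slides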
[8] = FRG1 expression reporter modulators in myotubes – cell-based, C2C12 myotubes, firefly/Renilla luciferase, luminescence, FRG1 inhibition for FSHD, primary screen (AID 1084); conditions: FRG1 promoter luciferase, higher = more signal, called active from +8 up or from −8 down
[9] = small molecules captured by biotinylated probe aFST – biochemical, small-molecule microarray, fluorescence 635/667, stem cell growth factor project, primary screen (AID 1086); conditions: higher = more signal;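 note: score merges 667 nm fluorescence with signal-to-noise of each printed compound spot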
[10] = binders of probe aHhip on microarray, primary screen, stem cell growth factor project, biochemical, small-molecule microarray, fluorescence 635/667 (AID 1087); conditions: higher = more signal;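 note: score merges spot fluorescence at 667nm with spot signal to noise ratio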
[11] = system: PRMT1 (protein arginine N-methyltransferase 1); test: small molecules binding arginine methyltransferase PRMT1 – biochemical, small-molecule microarray, 635 nm fluorescence, primary screen (AID 1088); conditions: higher = more signal;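 note: binding of Prmt1 protein to compounds spotted on small-molecule microarray slides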
[12] = growth effects on S. cerevisiae YJM789 – YJM789 clinical isolate, OD600, 24 h, basal, primary screen (AID 1089); conditions: higher = more signal, called active from +8 up or from −8 down;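 note: growth of clinical yeast isolate S. cerevisiae YJM 789 seeded 1000 cells per well; test concentration not given here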
[13] = S. pombe growth modifiers, basal conditions – strain 972, OD600, 24 h, no modulator, primary screen (AID 1090);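 note: basal condition with compound alone and no growth modifier present; test concentration not given here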; conditions: S. pombe 972 growth, higher = more signal, called active from +8 up or from −8 down
[14] = budding yeast growth modifiers under rapamycin – strain BY4716, OD600, 96 h, primary screen (AID 1091); note: test concentration not given here; conditions: S. cerevisiae BY4716 + rapamycin, higher = more signal, called active from +8 up or from −8 down
[15] = molecular target: Torsin-1A-interacting protein 2 (Homo sapiens) (UniProt Q8NFQ8); test: small molecules binding lysate-expressed LULL1 – cell lysate, human LULL1 lysate, 635/667 nm fluorescence, primary screen (AID 1092); conditions: small-molecule microarray, hLULL1 lysate binding, 635 nm fluorescence; higher = more signal;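 note: probe is lysate of COS7 cells overexpressing human LULL1; score merges per-feature 667 nm fluorescence with signal-to-noise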
Sequence of Torsin-1A-interacting protein 2 (Homo sapiens) (Q8NFQ8 whole entry, looked up): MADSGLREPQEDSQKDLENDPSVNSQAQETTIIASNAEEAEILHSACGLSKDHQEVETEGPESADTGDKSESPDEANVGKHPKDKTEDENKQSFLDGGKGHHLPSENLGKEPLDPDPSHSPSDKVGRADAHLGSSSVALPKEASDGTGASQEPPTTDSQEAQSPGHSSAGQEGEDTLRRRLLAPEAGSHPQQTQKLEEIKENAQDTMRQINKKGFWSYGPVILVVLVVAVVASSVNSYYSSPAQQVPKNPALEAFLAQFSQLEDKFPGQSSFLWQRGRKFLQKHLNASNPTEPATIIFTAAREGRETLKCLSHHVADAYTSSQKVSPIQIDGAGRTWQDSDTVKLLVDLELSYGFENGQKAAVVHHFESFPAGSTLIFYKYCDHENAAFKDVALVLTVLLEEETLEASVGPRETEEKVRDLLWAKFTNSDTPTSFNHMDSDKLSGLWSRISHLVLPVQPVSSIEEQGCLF

[16] = optical density change of DRC41 E. coli – strain DRC41, OD650, 24 h, E. coli filamentation project, primary screen (AID 1093);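 note: MC1000 strain lacking acrAB efflux and sulA so SOS filamentation is blocked; test concentration not given here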; conditions: E. coli DRC41 growth, higher = more signal, called active from +8 up or from −8 down
[17] = probe aLefty2 binding to arrayed compounds – biochemical, biotinylated probe, 635/667 nm fluorescence, primary screen (AID 1094); conditions: small-molecule microarray, higher = more signal;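 note: score merges spot fluorescence near 667 nm with spot signal-to-noise ratio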
[18] = system: Noggin (protein binding on small-molecule microarray); test: small molecules binding Noggin protein – biochemical, 635/667 nm fluorescence, primary screen (AID 1095); conditions: 635 nm fluorescence, higher = more signal;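 note: score merges 667 nm feature fluorescence with signal to noise over triplicate slides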
[19] = molecular target: Neurogenic locus notch homolog protein 3 (Homo sapiens) (UniProt Q9UM47); test: small molecules binding NOTCH3 protein – biochemical, 635/667 nm fluorescence, primary screen (AID 1096); conditions: small-molecule microarray, 635 nm fluorescence, higher = more signal
[20] = probe aEGFR binding to arrayed compounds – biochemical, biotinylated probe, 635/667 nm fluorescence, primary screen (AID 1097); conditions: small-molecule microarray, higher = more signal;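 note: probe is a biotinylated anti-EGFR antibody binding compounds printed on slides; score combines fluorescence near 667 nm and signal to noise of each spot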

SMILES	composite z-score [1]	composite z-score [2]	composite z-score [3]	composite z-score [4]	composite z-score [5]	composite z-score [6]	composite z-score [7]	z-score [8]	composite z-score [9]	composite z-score [10]	composite z-score [11]	z-score [12]	z-score [13]	z-score [14]	composite z-score [15]	z-score [16]	composite z-score [17]	composite z-score [18]	composite z-score [19]	composite z-score [20]
C=CC[C@]1(C(=O)N(C)C)COC(c2ccc(OCCCO)cc2)=N1	1.11	2.23	0.23	0.744	0.221	1.83	1.42	0.233 (inactive)	0.459	0.0373	1.36	0.0794 (inactive)	-2.04 (inactive)	-0.95 (inactive)	2.75	-1.46 (inactive)	0.804	-0.39	-0.338	0.367
CCOC(=O)C1=CCC(c2cc3ccccc3[nH]2)N(S(=O)(=O)c2ccccc2[N+](=O)[O-])C1 (stereo not given)	-0.191	0.0999	-0.0481	0.465	1.37	1.48	0.957	-2.98 (inactive)	0.361	0.0505	0.659	-0.134 (inactive)	1.18 (inactive)	1.41 (inactive)	3.07	-0.424 (inactive)	-0.125	0.674	0.356	0.0357
CCCCN1CC=CC23O[C@@H]4C=CCOC(=O)[C@@H]4[C@H]2C(=O)N(CCO)[C@@H]3C1=O (stereo not given in full)	1.37	0.0339	-0.168	-1.03	-1.39	0.332	0.695	0.432 (inactive)	-0.657	-0.0645	-0.757	-0.312 (inactive)	-0.706 (inactive)	-0.179 (inactive)	0.62	-0.454 (inactive)	0.221	-1.45	-0.823	-0.327
C=C(COC)C(=O)CC[C@@H](OC(C)=O)c1ccc(OCCO)cc1	0.266	1.48	-0.107	0.432	0.297	-0.239	0.835	-0.556 (inactive)	-0.25	0.347	1.07	0.0756 (inactive)	-2.44 (inactive)	-0.056 (inactive)	0.276	-0.0345 (inactive)	-0.159	0.482	0.512	-0.21
CN(C)CCCNC(=O)[C@@H]1c2ccccc2C(=O)N(C2Cc3ccccc3C2)[C@H]1c1ccc(CO)cc1	0.158	0.345	-0.0566	-0.273	0.175	0.618	0.849	-1.3 (inactive)	0.178	-0.151	1.56	-0.463 (inactive)	-0.271 (inactive)	-0.915 (inactive)	2.03	0.688 (inactive)	-0.127	0.0726	0.241	0.111
CCCC=C(CCC)[C@@H](NC(=O)c1ccccc1)c1ccc(C(=O)OC)cc1	0.0872	0.78	0.502	0.752	0.541	-0.0843	1.19	3.19 (inactive)	1.01	1.09	0.661	-0.532 (inactive)	-1.5 (inactive)	-0.938 (inactive)	2.56	0.689 (inactive)	0.688	0.748	0.997	0.23
O=C1OCCC/C=C\[C@H]2OC34C=CCN(Cc5ccccc5)C(=O)[C@H]3N(CCCCCO)C(=O)[C@@H]4C12 (stereo not given in full)	0.566	-0.079	-0.147	-0.0433	-1.12	1.05	0.387	2.92 (inactive)	-0.693	-0.116	1.01	-1.05 (inactive)	-2.16 (inactive)	15.7 (active)	3.13	0.549 (inactive)	-0.166	-0.773	-0.0471	-0.245
C=C(/C(=C/C[C@@H](OC(C)=O)c1ccccc1OCCO)c1cc(C(=O)OC)ccc1OC)C(C)C	-0.101	0.179	-0.049	0.643	0.632	0.685	0.5	0.178 (inactive)	-0.145	-0.312	0.551	0.343 (inactive)	-0.377 (inactive)	-0.729 (inactive)	0.231	0.505 (inactive)	-0.119	0.235	-0.163	0.198
CN1C(=O)C2C(C1=O)C1C=C(c3ccc(CO)cc3)C2C(c2cccs2)N1C (stereo not given)	0.085	0.429	-0.0578	0.0934	-0.0125	0.885	1.04	1.63 (inactive)	-0.075	-0.137	-0.27	-0.208 (inactive)	-2.24 (inactive)	1.33 (inactive)	0.989	1.24 (inactive)	-0.072	-0.518	-0.133	0.637
C=CCNC(=O)[C@@H]1[C@H]2C(=O)O[C@H](c3ccccc3)[C@H](c3ccccc3)N2[C@H](c2ccccc2OCCO)[C@@]12C(=O)N(C(=O)OCCOC)c1ccc(C#CCCO)cc12	-0.0812	0.693	0.0645	1.05	0.742	1.2	1.21	0.0106 (inactive)	-0.66	0.277	1.55	0.656 (inactive)	0.619 (inactive)	3.69 (inactive)	2.88	-0.625 (inactive)	-0.135	0.96	1.08	0.038
CCCC[C@H]1OB(O)C[C@H]2C1=C(C)C[C@H]1C(=O)C=CC(=O)[C@H]12	-0.567	-0.0474	-0.0887	0.309	0.425	0.532	0.698	0.358 (inactive)	0.189	0.176	1.24	0.111 (inactive)	-15.4 (active)	-0.0407 (inactive)	1.01	-0.0396 (inactive)	-0.0916	0.782	1.04	-0.071
C=CC[C@]1(C(=O)NCc2ccccc2)COC(c2ccc(OCCCO)cc2)=N1	2.17	2.12	-0.008	-0.588	-0.813	1.09	0.521	0.235 (inactive)	0.946	-0.335	0.822	-1.4 (inactive)	-4.95 (inactive)	-1.22 (inactive)	2.87	1.34 (inactive)	0.843	-1	-0.447	-0.0675
CCCC[C@@H]1C[C@H]1[C@@H](NC(=O)Cc1ccccc1)c1ccc(Cl)cc1	0.409	0.469	0.428	0.671	1.63	1.72	1.19	-2.4 (inactive)	1.46	-0.193	0.576	0.0911 (inactive)	-1.16 (inactive)	1.68 (inactive)	3.14	-0.76 (inactive)	0.105	1.34	1.03	0.218
COC(=O)[C@@]1(Cc2ccccc2)[C@H]2c3cc(C(=O)N4CCCC4)n(Cc4ccc(C(F)(F)F)nc4)c3C[C@H]2CN1C(=O)c1ccccc1	0.356	1.74	0.237	0.747	1.54	1.98	1.37	0.419 (inactive)	2.11	0.0858	1.19	-0.461 (inactive)	0.449 (inactive)	1.98 (inactive)	3.64	-0.35 (inactive)	0.226	0.073	1.03	0.265
CC(C)C(=C=CC[C@@H](O)c1ccc(OCCO)cc1)CCO	-0.226	-0.0605	-0.128	0.127	-0.0765	0.346	0.402	0.0636 (inactive)	-0.315	0.0505	0.693	-1.21 (inactive)	-1.32 (inactive)	-1.4 (inactive)	-0.0081	1.23 (inactive)	-0.225	0.96	0.271	-0.146
C=C(CCCC)C(=O)CC[C@H](OC(C)=O)c1ccccc1OCCO	-0.327	-0.0867	-0.0471	0.776	0.435	0.898	-0.0255	-0.881 (inactive)	0.167	-0.358	1.19	0.489 (inactive)	-2.03 (inactive)	-0.438 (inactive)	0.383	0.733 (inactive)	-0.12	0.0384	0.67	-0.177
C=CCC(OC(C)=O)[C@@H]1[C@@H](N(Cc2ccc(-c3ccccc3)cc2)C(=O)c2ccc(C)cc2)c2cc(OCCCO)ccc2N1C(=O)c1ccc2ccccc2c1 (stereo not given in full)	-0.233	0.0822	-0.116	-0.148	-0.168	-0.138	-0.405	-2.01 (inactive)	0.482	-0.0427	0.0718	-2.33 (inactive)	-0.326 (inactive)	-0.693 (inactive)	0.327	1.34 (inactive)	-0.173	0.166	0.305	-0.139
[N-]=[N+]=NCc1ccccc1C[C@]1(C(=O)O)COC(c2ccc(OCCCO)cc2)=N1	0.895	-0.167	-0.0213	-0.461	-0.664	1.57	0.0238	0.277 (inactive)	0.0273	0.2	-0.486	0.493 (inactive)	0.612 (inactive)	-0.0738 (inactive)	-0.0986	0.398 (inactive)	-0.0252	-0.389	-0.614	-0.0702
CCCCC(O)C1C=CC2C(=O)NC(=O)C2N1Nc1ccccn1 (stereo not given)	-0.197	-0.0611	-0.0691	0.329	0.949	0.699	0.683	0.86 (inactive)	0.0344	-0.128	-0.357	0.374 (inactive)	0.667 (inactive)	0.0569 (inactive)	0.0273	-1.73 (inactive)	-0.0825	-0.0426	-0.421	-0.067
COC(=O)[C@@]1(Cc2ccc(F)cc2)[C@H]2c3cc(C(=O)N(C)C)n(CCO)c3C[C@H]2CN1C(=O)c1ccccc1	0.135	-0.311	0.169	0.429	1.5	2.16	1.06	-1.11 (inactive)	0.433	0.218	0.0788	-1.48 (inactive)	0.766 (inactive)	-0.618 (inactive)	2.89	-0.28 (inactive)	0.0423	-0.515	-0.562	-0.0271
